For 15 compounds, activation results are on record in PubChem BioAssay AID588473 (Sanford-Burnham Center for Chemical Genomics, 2011).

In all, about 350,000 compounds went through this assay and about 1,600 (0.46%) were called active.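 Rule for the calls: active = activation of at least 50%, plus an integration ratio under a set limit after plate pattern correction; inactive = the rest.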 For the sample, actives were picked, then their nearest neighbours and some compounds at random.

This assay has as its system CRF-binding protein / CRF receptor 2 complex (human). Briefly: agonists of CRF-BP/CRF-R2 complex, primary screen, cell-based, HEK293, calcium dye fluorescence, uHTS (AID 588473).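 Note: plate controls were neutral control wells without compound for no effect and CRF at EC100 for full effect.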 To be noted: calcium dye fluorescence (FLIPR), at 13.2 µM, active compounds read high.
For `COc1ccc(N2C(=O)/C(=C/c3ccco3)C(=O)NC2=S)cc1`, the activation is 4.87% (inactive).

As to `CCCCCn1c(=O)c(C(=O)NCc2ccccc2)c(O)c2ccccc21`, the activation was 4.58% (inactive).

For `Cn1c(O)c(C=NCCCC(=O)O)c(=O)n(C)c1=O`, the activation was 3.61% (inactive).

On to `O=C(c1cc(S(=O)(=O)N2CCOCC2)ccc1F)N1CCC2(CC1)OCCO2`, for which the activation was 2.62% (inactive).

As for `CCCCC(=O)N/N=C/c1c(O)n(CCC2=CCCCC2)c(=O)[nH]c1=O`, the activation is 0.08% (inactive).

With `Cc1nc2ccccn2c1P(=S)(N1CCCCC1)N1CCCCC1`, the activation is 63.2% (active).

As for `CCCCC(=O)N/N=C/c1c(O)n(CC)c(=S)n(CC)c1=O`, the activation was 89% (active).

On to `COc1ccc(C2NCc3ccc4c(c3-n3cccc32)OCO4)cc1OC` (stereo not given), for which the activation is -1.07% (inactive).

As to `COc1cccc(N2C(=O)NC(=O)/C(=C\c3ccc([N+](=O)[O-])s3)C2=O)c1`, the activation is 4.02% (inactive).

As for `CN1CCN(Cc2ccc(OC(F)(F)F)cc2)CC1`, the activation was -0.02% (inactive).

Regarding `CCOP(=S)(OCC)C(O)CCCCCn1c(=O)c(F)cn(C2CCCO2)c1=O` (stereo not given), the activation was -3.57% (inactive).

In the case of `COC(=O)N(c1ccc(OC)cc1)P1(=S)OCCC(C)O1` (stereo not given), the activation was -2.1% (inactive).

With `COc1cccc(N2C(=O)NC(=O)/C(=C\c3cn(C)c4ccccc34)C2=O)c1`, the activation is 113% (active).

With `COC(=O)C1=C(c2ccc(C(C)=O)cc2)C[C@@H]2CC[C@H]1N2C(=O)NCCNC(C)=O`, the activation was -2% [percent of saturating CRF peptide response] (inactive).

On to `c1ccc(C(CN2CCCCC2)c2ccccc2)cc1`, for which the activation was -0.78% [percent of saturating CRF peptide response] (inactive).
